About 2,000 (36%) of roughly 5,500 compounds were called active. Another 18% or so got no clear call; they are omitted. Cut-off read from the data, not from the text of the source: active = normalized growth mostly below about 0.91 (no sharp cut-off); inconclusive = no clear call, values can overlap the other calls; inactive = mostly above about 0.92. The list shows a part of the results.
Assay: chemical genetic growth profiling, strain panel (AID 1159580);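 note: tested at 20 µM; growth read once vehicle control cultures reached saturation at 30 °C; 1 = growth at the plate median or of vehicle wells; lower values mean less growth of the strain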
Details: growth OD

Measured: normalized growth

NC(=O)N1c2ccccc2CC(=O)c2ccccc21
inactive: S. cerevisiae deletion strains, locus YKL009W, strain mrt4, active compounds read low 1.01 | S. cerevisiae deletion strains, locus YKL068W, active compounds read low 0.994 | S. cerevisiae deletion strains, locus YKL085W, strain MDH1 (second series), active compounds read low 1.02 | S. cerevisiae deletion strains, locus YKL085W, strain MDH1, active compounds read low 1.02 | S. cerevisiae deletion strains, locus YKL160W, strain elf1, active compounds read low 1.05 | S. cerevisiae deletion strains, locus YKL190W, strain CNB1, active compounds read low 1 | S. cerevisiae deletion strains, locus YKR001C, strain vps1, active compounds read low 0.969 | S. cerevisiae deletion strains, locus YKR026C, strain gcn3, active compounds read low 0.972 | S. cerevisiae deletion strains, locus YKR091W, strain srl3, active compounds read low 0.989 | S. cerevisiae deletion strains, locus YLL001W, strain dnm1, active compounds read low 0.969 | S. cerevisiae deletion strains, locus YLL026W, active compounds read low 0.988 | S. cerevisiae deletion strains, locus YLL041C, strain sdh2, active compounds read low 0.982 | S. cerevisiae deletion strains, locus YLR027C, strain aat2, active compounds read low 0.999 | S. cerevisiae deletion strains, locus YLR039C, strain RIC1, active compounds read low 0.972 | S. cerevisiae deletion strains, locus YLR058C, strain SHM2, active compounds read low 0.988 | S. cerevisiae deletion strains, locus YLR102C, strain apc9, active compounds read low 0.979 | S. cerevisiae deletion strains, locus YLR113W, strain HOG1, active compounds read low 0.96 | S. cerevisiae deletion strains, locus YLR221C, strain rsa3, active compounds read low 0.962 | S. cerevisiae deletion strains, locus YLR258W, strain gsy2, active compounds read low 1.01 | S. cerevisiae deletion strains, locus YLR262C, strain YPT6 (second series), active compounds read low 1.01 | S. cerevisiae deletion strains, locus YLR262C, strain YPT6, active compounds read low 1.01 | S. cerevisiae deletion strains, locus YLR268W, strain sec22, active compounds read low 1 | S. cerevisiae deletion strains, locus YLR320W, strain mms22, active compounds read low 0.945 | S. cerevisiae deletion strains, locus YLR330W, strain CHS5, active compounds read low 0.989 | S. cerevisiae deletion strains, locus YLR342W, strain FKS1 (second series), active compounds read low 0.949 | S. cerevisiae deletion strains, locus YLR342W, strain FKS1, active compounds read low 0.998 | S. cerevisiae deletion strains, locus YLR357W, strain rsc2, active compounds read low 0.993 | S. cerevisiae deletion strains, locus YLR370C, strain arc18, active compounds read low 1 | S. cerevisiae deletion strains, locus YLR371W, strain rom2, active compounds read low 0.969 | S. cerevisiae deletion strains, locus YLR384C, strain iki3, active compounds read low 0.983 | S. cerevisiae deletion strains, locus YLR418C, strain cdc73, active compounds read low 1.01 | S. cerevisiae deletion strains, locus YML016C, strain PPZ1, active compounds read low 0.985 | S. cerevisiae deletion strains, locus YML032C, strain rad52, active compounds read low 0.96 | S. cerevisiae deletion strains, locus YML120C, strain ndi1, active compounds read low 0.949 | S. cerevisiae deletion strains, locus YML124C, strain tub3, active compounds read low 0.979 | S. cerevisiae deletion strains, locus YMR058W, strain fet3, active compounds read low 0.978 | S. cerevisiae deletion strains, locus YMR078C, strain ctf18, active compounds read low 0.973 | S. cerevisiae deletion strains, locus YMR125W, strain sto1, active compounds read low 0.971 | S. cerevisiae deletion strains, locus YMR129W, active compounds read low 0.992 | S. cerevisiae deletion strains, locus YMR205C, strain PFK2, active compounds read low 0.96 | S. cerevisiae deletion strains, locus YMR223W, strain ubp8, active compounds read low 0.962 | S. cerevisiae deletion strains, locus YMR231W, strain pep5, active compounds read low 0.971 | S. cerevisiae deletion strains, locus YMR263W, strain SAP30, active compounds read low 1.02 | S. cerevisiae deletion strains, locus YMR307W, strain GAS1, active compounds read low 0.881 | S. cerevisiae deletion strains, locus YNL067W, strain RPL9B, active compounds read low 1.02 | S. cerevisiae deletion strains, locus YNL071W, strain lat1, active compounds read low 0.979 | S. cerevisiae deletion strains, locus YNL128W, strain TEP1, active compounds read low 1.01 | S. cerevisiae deletion strains, locus YNL153C, strain GIM3, active compounds read low 1.02 | S. cerevisiae deletion strains, locus YNL183C, strain NPR1, active compounds read low 0.943 | S. cerevisiae deletion strains, locus YNL209W, strain ssb2, active compounds read low 0.988 | S. cerevisiae deletion strains, locus YNL233W, strain BNI4, active compounds read low 1 | S. cerevisiae deletion strains, locus YNL248C, strain rpa49, active compounds read low 0.997 | S. cerevisiae deletion strains, locus YNL250W, strain rad50, active compounds read low 0.99 | S. cerevisiae deletion strains, locus YNL271C, strain bni1, active compounds read low 0.974 | S. cerevisiae deletion strains, locus YNL298W, strain CLA4, active compounds read low 0.974 | S. cerevisiae deletion strains, locus YNL307C, strain MCK1, active compounds read low 0.96 | S. cerevisiae deletion strains, locus YNL322C, strain KRE1 (second series), active compounds read low 0.986 | S. cerevisiae deletion strains, locus YNL322C, strain KRE1, active compounds read low 0.998 | S. cerevisiae deletion strains, locus YNR049C, strain mso1, active compounds read low 0.991 | S. cerevisiae deletion strains, locus YNR052C, strain pop2, active compounds read low 0.962 | S. cerevisiae deletion strains, locus YOL006C, strain TOP1, active compounds read low 1.03 | S. cerevisiae deletion strains, locus YOL012C, strain htz1 0.873 | S. cerevisiae deletion strains, locus YOL147C, strain pex11, active compounds read low 0.991 | S. cerevisiae deletion strains, locus YOR001W, strain rrp6, active compounds read low 0.949 | S. cerevisiae deletion strains, locus YOR061W, strain CKA2, active compounds read low 0.994 | S. cerevisiae deletion strains, locus YOR069W, strain VPS5, active compounds read low 0.975 | S. cerevisiae deletion strains, locus YOR070C, strain gyp1, active compounds read low 1 | S. cerevisiae deletion strains, locus YOR080W, strain dia2, active compounds read low 1 | S. cerevisiae deletion strains, locus YOR083W, strain WHI5, active compounds read low 0.99 | S. cerevisiae deletion strains, locus YOR106W, strain vam3, active compounds read low 1.03 | S. cerevisiae deletion strains, locus YOR136W, strain idh2, active compounds read low 0.98 | S. cerevisiae deletion strains, locus YOR144C, strain elg1, active compounds read low 0.986 | S. cerevisiae deletion strains, locus YOR184W, strain ser1, active compounds read low 0.951 | S. cerevisiae deletion strains, locus YOR231W, strain MKK1, active compounds read low 0.999 | S. cerevisiae deletion strains, locus YOR265W, strain rbl2, active compounds read low 0.996 | S. cerevisiae deletion strains, locus YOR270C, strain vph1, active compounds read low 0.929 | S. cerevisiae deletion strains, locus YOR290C, strain snf2, active compounds read low 1.02 | S. cerevisiae deletion strains, locus YOR316C, strain cot1, active compounds read low 0.983 | S. cerevisiae deletion strains, locus YPL051W, strain arl3, active compounds read low 1.04 | S. cerevisiae deletion strains, locus YPL055C, strain LGE1, active compounds read low 1.03 | S. cerevisiae deletion strains, locus YPL078C, strain atp4, active compounds read low 1.01 | S. cerevisiae deletion strains, locus YPL106C, strain sse1, active compounds read low 1.01 | S. cerevisiae deletion strains, locus YPL240C, strain hsp82, active compounds read low 0.986 | S. cerevisiae deletion strains, locus YPL241C, strain CIN2, active compounds read low 0.996 | S. cerevisiae deletion strains, locus YPL256C, strain CLN2, active compounds read low 0.992 | S. cerevisiae deletion strains, locus YPR119W, strain clb2, active compounds read low 0.997 | S. cerevisiae deletion strains, locus YPR141C, strain kar3, active compounds read low 0.987 | S. cerevisiae deletion strains, locus YPR163C, strain tif3, active compounds read low 0.983 | S. cerevisiae deletion strains, locus YPR167C, strain met16, active compounds read low 0.979 | S. cerevisiae deletion strains, strain wtn01, active compounds read low 0.999 | S. cerevisiae strains, strain wild type, active compounds read low 0.989
